Measurements taken from PubChem BioAssay (Tox21).
Results filed as inconclusive are left out. A number with no mark means an inactive call. The call rests on the fitted dose curve; in most records, active means well fitted inhibition curve with a large enough effect in the signal ratio in the repeat runs (not every such curve was filed as active); inconclusive means weak or mixed curves, or effect the other way; inactive means flat fitted curve, though single readings scatter; the % refers to the signal ratio.

experiment: cAMP Responsive Elements (CRE) small molecule antagonists, cell-based qHTS assay (AID 1963591); details: CRE-bla HEK293T, beta-lactamase FRET ratio; series mostly up to 92.4 µM; activity change, negative = inhibition: at the top concentration
Excerpt: U.S. Tox21 Program National Center for Advancing Translational Sciences [NCATS] Division of Preclinical Innovation [DPI] U.S. Environmental Protection Agency [EPA] National Institutes of Environmental Health Sciences [NIEHS] National Toxicology Program [NTP] U.S. Food and Drug Administration [FDA] Tox21 Assay Overview: CREB (cyclic-AMP Responsive Element Binding Protein) is a cellular transcription factor. It binds to certain DNA sequences called cAMP Responsive Elements (CRE) and regulates the transcription of the genes. […] This cell line can be used to find agonists/antagonists of the cyclic AMP signaling pathway. The activation of the report gene under culture conditions can be detected by fluorescence intensity. This cell line has been used to screen the Tox21 10K compound library to […].
Tox21 Assay Protocol Summary: CRE-bla Hek 293T cells were suspended in assay medium (DMEM containing 10% dialyzed FBS, 0.1 mM NEAA, 1 mM sodium pyruvate and 25 mM HEPES) and dispensed at 2,000 cells/4 uL /well into 1536-well black wall/clear bottom plates using a Multidrop Combi (ThermoFisher Scientific, Waltham, MA) dispenser. After the assay plates were incubated at 37 C/5% CO2 for 18 hrs, 23 nL of compounds dissolved in DMSO, positive controls or DMSO only was transferred to the assay plate by a pintool workstation (Kalypsys, San Diego, CA), followed by addition of 1 […] uL of 1.25uM NKH477 (0.25 uM as final concentration) in assay medium using a Flying Reagent Dispenser (Aurora Discovery, San Diego, CA). The plates were incubated at 37 C and 5% CO2 for 3 hrs. Then 1 uL of LiveBLAzer B/G FRET substrate (Invitrogen, Carlsbad, CA) was added to each well using Bioraptr Flying Reagent Dispenser (FRD, Aurora Discovery, San Diego, CA). The plates were incubated at room temperature for 2 h.
On the % scale 0 is the no-effect control and ±100 the full control effect.

SMILES	activity change, negative = inhibition
OC1CCC(C2CCCCC2)CC1 (stereo not given)	-5.88%
O=C(CCCCC(=O)Nc1c(I)cc(I)c(C(=O)O)c1I)Nc1c(I)cc(I)c(C(=O)O)c1I	-1.82% [at 42.4 µM]
CCCC(=O)C(CC)Sc1ccoc1C (stereo not given)	1.46%
CCc1cccc(C)c1N(C(=O)C(=O)O)C(C)COC (stereo not given)	-1.38%
CC1(N)CCC(C(C)(C)N)CC1 (stereo not given)	3.2%
CN1CCN(C(c2ccccc2)c2ccccc2)CC1	-1.69% [at 42.4 µM]
O=C(O)c1ccc[n+]([O-])c1	-8.46% [at 42.4 µM]
CCCCCC#CC(=O)OC	-8.76%
CCOC(=O)C(=O)c1csc(NC=O)n1	-0.164% [at 42.4 µM]
CC(C(=O)O)c1ccc2c(c1)CC(=O)c1ccccc1S2 (stereo not given)	-0.615% [at 42.4 µM]
CCOC(CN1CCN(CC(C)C(=O)c2ccccc2)CC1)c1ccccc1 (stereo not given)	10.1% [at 18.9 µM]
O=[N+]([O-])c1ccc(/C=N\O)o1	-9.69% [at 42.4 µM]
CC1=CP(=O)(c2ccccc2)CC1 (stereo not given)	-1.51%
Cc1cc(C)c(O)c(C(C)(C)C)c1	-31.3%
Nc1ccc(Cl)cc1[N+](=O)[O-]	7.52%
Cc1ccc2c(Cl)cc(Cl)c(O)c2n1	0.33% [at 42.4 µM]
CC(C)CC(C)CC(C)CC(C)COC(=O)c1ccccc1C(=O)OCC(C)CC(C)CC(C)CC(C)C (stereo not given)	-8.66%
CCCCCCCCCCCCCCCCCl	-10.5% [at 18.9 µM]
C=CN1CCCCCC1=O	-11.5%
CC(CN(C)C)C(C)(O)Cc1ccc(Cl)cc1 (stereo not given)	4.25% [at 42.4 µM]

SMILES	activity change, negative = inhibition
CCCCN(CCCC)C(=O)N(CCCC)CCCC	13.1%
CC(=O)c1cccnc1	-0.84%
O=[N+]([O-])c1ccc(CO)cc1	-1.46%
Cc1ccc(Cl)c(OCC(O)CNC(C)(C)C)c1 (stereo not given)	-9.02% [at 42.4 µM]
NC(CS)C(=O)O (stereo not given)	-1.31% [at 42.4 µM]
CC(C)(C)c1nnc(NS(=O)(=O)c2ccccc2)s1	-12.6% [at 42.4 µM]
CCCCCc1ccc(N)cc1	-11.8%
CCOC(=O)COc1ccc(C)cc1	0.855%
O=C(NC(Cc1cc(=O)[nH]c2ccccc12)C(=O)O)c1ccc(Cl)cc1 (stereo not given)	0.489% [at 42.4 µM]
CN1C(=O)c2ccc([N+](=O)[O-])cc2C1=O	-5.61%
COc1ccc(CCC(=O)c2c(O)cc(O[C@@H]3O[C@H](CO)[C@@H](O)[C@H](O)[C@H]3O[C@@H]3O[C@@H](C)[C@H](O)[C@@H](O)[C@H]3O)cc2O)cc1O	1.85%
CC(C)(C)NC[C@H](O)COc1cccc2c1CCCC2=O	-4.39% [at 42.4 µM]
O=C(NCC1CN(c2ccc(N3CCOCC3=O)cc2)C(=O)O1)c1ccc(Cl)s1 (stereo not given)	4.42% [at 42.4 µM]
C[N+](C)(C)CCCCCCCCCC[N+](C)(C)C	-9.42% [at 42.4 µM]
CCCC(C)C=O (stereo not given)	-8.59%
C/C=C(\C)C#N	4.32%
NCC(=O)O	4.57% [at 18.9 µM]
CCCCOC(=O)CC	0.0698%
CC(C)(O)CCCC1=CCC(C=O)CC1 (stereo not given)	-9.21%
CC(=O)C=O	1.91%
